High-throughput results (PubChem)
GAA inhib: alpha-glucosidase (human) inhibition; Potency, µM (titrated, usually from 76.9 µM), for the others: at the top dose activity change, negative = inhibition, most hits filed as inhibitors; actives 0.005% (n = 200,000); P10253; AID 1466; purified human GAA, 4-MU-alpha-glucoside fluorescence;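 note: potency is the fitted concentration of half-maximal effect; plate controls were uninhibited enzyme wells for no effect and no-enzyme background for full effect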
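Enzyme (4 nM final) mixed with compound (up to 77 uM), then 4-MU-alpha-D-pyranoside (400 uM final) added; 20 min at room temperature, pH 5.0. Reaction stopped at pH 10, fluorescence read, AC50 derived by Hill fit.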
aGal spleen mod: alpha-galactosidase A (human) modulation | AID 2107 | human spleen homogenate, 4MU-alpha-Gal fluorescence, 40 min | actives 0.008% (n = 240,000) | Potency, µM (series often up to 80 µM), for inactives: at the top dose activity change, negative = inhibition, hits mostly inhibitors;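 note: potency is the fitted concentration of half-maximal effect; 0% = enzyme with vehicle and -100% = no enzyme basal signal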
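Human spleen homogenate (1 ug) was the enzyme source, with 4-methylumbelliferyl-alpha-D-galactopyranoside (1 mM final) in pH 5.0 citrate buffer with 0.01% Tween-20. Compounds were titrated; after 40 min at 37C, NaOH/glycine stop, 4-MU fluorescence read; AC50 from Hill fits.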
aGlu spleen mod: inhibitors or activators of human alpha-glucosidase in spleen homogenate; actives 0.006% (n = 240,000); P10253; AID 2112; Potency, µM (top dose mostly 79.9 µM), without a hit: at the highest dose activity change, negative = inhibition, most hits filed as inhibitors; human spleen homogenate, 4-MU-alpha-glucoside fluorescence;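 note: potency is the fitted concentration of half-maximal effect; 0% = enzyme with vehicle and -100% = no enzyme basal signal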
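Compounds were titrated against alpha-glucosidase in spleen homogenate at pH 5.0, with 1 mM 4-methylumbelliferyl substrate for 40 min at 37 C. Reactions were quenched with pH 10 NaOH/glycine and fluorescence measured.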
GAA glycogen mod: GAA glycogen-cleavage inhibition or activation; recombinant GAA, glycogen substrate, Amplex Red glucose oxidase fluorescence; actives 0.38% (n = 300,000); Potency, µM (top dose mostly 76.4 µM), without a hit: top-dose activity change, negative = inhibition, hits mostly inhibitors;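 note: potency is the fitted concentration of half-maximal effect; 0% = full enzyme reaction and -100% = no-enzyme basal signal; the screen sought inhibitors and activators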
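Recombinant human enzyme (4 nM); glycogen substrate; 37 C, 40 min, pH 5.0. Readout: coupled glucose oxidase/Amplex Red fluorescence.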
GLA inh pH 4.5: alpha-galactosidase A (human) inhibition, pH 4.5; purified enzyme, 4-MU-alpha-Gal fluorescence, pH 4.5; activity change, negative = inhibition, % at 105 µM; 230,000 tested, under 10 active; AID 1467;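 note: 0% = full activity with enzyme and -100% = basal without enzyme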
Target sequence (P06280 whole entry, looked up): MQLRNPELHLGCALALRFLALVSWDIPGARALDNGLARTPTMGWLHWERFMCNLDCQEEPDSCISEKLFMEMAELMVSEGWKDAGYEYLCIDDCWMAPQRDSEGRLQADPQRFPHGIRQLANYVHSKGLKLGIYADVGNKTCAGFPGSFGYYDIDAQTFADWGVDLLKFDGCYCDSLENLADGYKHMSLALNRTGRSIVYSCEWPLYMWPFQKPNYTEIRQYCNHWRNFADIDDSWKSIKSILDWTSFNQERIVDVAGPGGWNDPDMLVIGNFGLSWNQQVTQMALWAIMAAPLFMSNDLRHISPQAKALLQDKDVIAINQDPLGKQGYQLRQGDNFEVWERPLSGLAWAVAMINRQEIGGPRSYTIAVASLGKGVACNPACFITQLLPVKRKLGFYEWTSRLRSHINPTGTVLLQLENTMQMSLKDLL
* hit, by the source's call; ? = inconclusive; . = no result given; ! = not active in a repeat; [ ] = dose if it differs, or a comment. Only a selection was taken, and hits are over-represented in it overall. Calls come from the whole dose curve; as a rule, active = well fitted curve in the direction sought with a large enough effect; inconclusive = small, poorly fitted or top-dose-only effect, or another doubt; inactive = no such curve, though single readings can be large; an effect the other way counts as inactive or inconclusive.

SMILES	GAA inhib	aGal spleen mod	aGlu spleen mod	GAA glycogen mod	GLA inh pH 4.5
O=C1CC(Nc2ccccc2)C(=O)N1c1ccc(N2CCOCC2)cc1 (centres undefined)	-8%	9%	-5%	6%	8
NC(=NCc1ccccc1)NC(=O)c1nc(Cl)c(N)nc1N	.	?	8.9µM*!	.	10
CSCC[C@H](NC(=O)[C@H](CCCN=C(N)N)NC(=O)[C@@H]1CCCN1C(=O)[C@H](Cc1ccccc1)NC(=O)[C@H](C)NC(=O)[C@H](CC(C)C)NC(=O)[C@H](Cc1ccc(O)cc1)NC(=O)[C@H](CC(N)=O)NC(=O)[C@@H](N)CCSC)C(N)=O	.	12%	7%	.	.
CCOC(=O)Cc1csc(NC(=O)Cc2ccc(Cl)cc2)n1	.	1%	-6%	-3%	-7
Cc1ccccc1N=C1NC(=O)CC(c2ccccc2)S1 (centres undefined)	1%	-5%	6%	11µM*	-5
Cc1[nH]c(/C=C2/C(=O)Nc3ccc(S(=O)(=O)Cc4c(Cl)cccc4Cl)cc32)c(C)c1C(=O)N1CCCC1CN1CCCC1 (centres undefined)	.	-6%	-12%	.	.
C/C(=N\N1CCN(C)CC1)c1ccc(Cl)c(Cl)c1	4%	1%	2%	28µM*	5
O=c1ccc2cc(O)c(O)cc2o1	?	?	5%	6.3µM*	?
O=c1[nH]c(CN2CCN(CCO)CC2)nc2ccccc12	-4%	-7%	-13%	3%	6
COc1ccc(S(=O)(=O)c2c(C)c(NS(=O)(=O)c3ccccc3)cc(C)c2O)cc1	-2%	-1%	-4%	?	-1
O=C(O)c1cc(NCc2cccs2)ccc1N1CCOCC1	-5%	-3%	-3%	9.9µM*	2
COc1cc(-c2nc3ncccn3c2Nc2ccc(C)cc2C)ccc1O	.	.	.	10µM*	.
COc1cc(OC)cc(-c2nnc3n2N=C(c2ccc(OC)c(OC)c2)CS3)c1	.	-3%	0%	.	.
Cc1nnc(-c2cnn(C)c2N)n1Cc1ccc(Cl)cc1	0%	5%	3%	0%	7
Cc1ccc(S(=O)(=O)Nc2cc(Cl)c(O)cc2C)cc1	-10%	-2%	7%	22µM*	-4
COc1ccc(CNc2nc(NCc3ccc(OC)cc3)c3ncn(C4CCCCC4)c3n2)cc1	.	-4%	-1%	.	.
CC12CCC(C(=O)NNc3ccccc3)(OC1=O)C2(C)C (centres undefined)	5%	0%	-4%	28µM*	-1
CC(=O)N=c1sc2ccccc2n1C	-10%	1%	1%	6%	-6
Cc1c(N=Cc2nc3ccccc3[nH]2)c(=O)n(-c2ccccc2)n1C	-8%	10%	6%	8.9µM*	8
CCOC(=O)NCCOc1ccc(Oc2ccccc2)cc1	.	-3%	-4%	.	.
CCCCn1c(CN2CCN(c3cccc(Cl)c3)CC2)nc2c1c(=O)n(C)c(=O)n2C	?	35µM*	-17%	-1%	-20
C[C@H](NC(=O)[C@@H](Cc1c[nH]c2ccccc12)NC(=O)[C@@H](N)Cc1cnc[nH]1)C(=O)N[C@@H](Cc1c[nH]c2ccccc12)C(=O)N[C@H](Cc1ccccc1)C(=O)N[C@@H](CCCCN)C(N)=O	.	-5%	3%	.	.
N#C/C(=C/c1ccc(F)cc1)C(N)=S	?	-3%	-5%	35µM*	-6
O=[N+]([O-])c1ccc(N/N=C/c2cccnc2)cc1	.	.	.	-1%[76.3 µM]	.
CC(=O)N1CCN(c2nnnn2-c2ccccc2)CC1	3%	-3%	-1%	5%	-8
SMILES	GAA inhib	aGal spleen mod	aGlu spleen mod	GAA glycogen mod	GLA inh pH 4.5
COc1cc(NS(=O)(=O)c2ccc([N+](=O)[O-])cc2)c2ncccc2c1	.	-2%	7%	.	.
CC1CCC2C(C)C3C(CC4[C@@H]5CC=C6C[C@@H](O)CC[C@]6(C)C5CC[C@]34C)N2C1 (some centres undefined)	.	0%	7%	.	.
O=S(=O)(Nc1cc(O)cc2cccnc12)c1ccc(Cl)s1	.	4%	7%	.	.
CCc1ccc(NC2CC(=O)N(CCc3ccc(OC)c(OC)c3)C2=O)cc1 (centres undefined)	4%	-17%	-14%	-21%	-17
COc1c(C2=CC(=O)N(C)C2=O)c2c(n1C)C(=O)c1ccccc1C2=O	.	-5%	10%	.	-16
CC1(C(=O)O)Sc2[nH]c(=O)sc2C2c3ccccc3OC(=O)C21 (centres undefined)	1%	6%	5%	25µM*	2
COc1cc(OC)c(NC(=O)Nc2cc(C)on2)cc1Cl	.	-5%	4%	.	.
CCCc1cc(NCCCCO)n2c(nc3ccccc32)c1C#N	?	?	?	-24%	?
CCn1c(SCC(=O)c2ccc(O)c(O)c2)nnc1-c1ccc(C)cc1	-5%	-7%	-4%	12µM*	3
Oc1ccc(N2CCN(c3nnnn3-c3ccccc3)CC2)cc1	-1%	1%	-19%	4µM*	-25
COc1ccc(-c2nc3cnccn3c2Nc2ccc(C)cc2)cc1	2%	5%	-22%	7.1µM*	-8
CC(C)CCOc1ccc(N)cc1	.	3%	-2%	.	.
CN(C)CC1CCn2c(c(C3=C(c4cn(C)c5ccccc45)C(=O)NC3=O)c3ccccc32)C1 (centres undefined)	.	-2%	2%	.	.
COc1ccccc1CNC(=O)Nc1cccs1	-3%	1%	0%	28µM*	-12
CCOc1cc(-c2nc3ccccn3c2NCC2CCCO2)ccc1O (centres undefined)	2%	-9%	-19%	25µM*	2
Cc1ccc(CNC(=O)Nc2ccccc2)cc1	-8%	-7%	-4%	-2%	-5
Cc1oc2c(O)c(O)ccc2c(=O)c1-c1ccccc1	6%[15.4 µM]	12%	8%	8.8µM*	4
O=C(NNc1c2ccccc2nc2ccccc12)c1ccc(O)cc1O	-8%	-5%	-5%	28µM*	1
